# Assay results from paper PMC11062922 (Nature Chemical Biology, 2023).
# Like-named read-outs stand apart in the source and are kept apart here.
# Columns and labels:
# [1] = test system: AAK1; parameters: species or system human, MV4-11 + K-562 + COLO205 + SK-N-BE2 + OVCAR-8; settings: read-out: apparent Kd, n = 1
# [2] = test system: BMP2K; parameters: species or system human, MV4-11 + K-562 + COLO205 + SK-N-BE2 + OVCAR-8; settings: read-out: apparent Kd, n = 1
# [3] = test system: CLK1; parameters: species or system human, MV4-11 + K-562 + COLO205 + SK-N-BE2 + OVCAR-8; settings: read-out: apparent Kd, n = 1
# [4] = test system: CSNK2A1;CSNK2A3; parameters: species or system human, MV4-11 + K-562 + COLO205 + SK-N-BE2 + OVCAR-8; settings: read-out: apparent Kd, n = 1
# [5] = test system: CSNK2A2; parameters: species or system human, MV4-11 + K-562 + COLO205 + SK-N-BE2 + OVCAR-8; settings: read-out: apparent Kd; compound concentrations:100 nM and 1000 nM (sheet 'Samples'); n = 1
# [6] = test system: FLT4; parameters: species or system human, MV4-11 + K-562 + COLO205 + SK-N-BE2 + OVCAR-8; settings: read-out: apparent Kd, n = 1
# [7] = test system: GAK; parameters: species or system human, MV4-11 + K-562 + COLO205 + SK-N-BE2 + OVCAR-8; settings: read-out: apparent Kd, n = 1
# [8] = test system: GSK3A; parameters: species or system human, MV4-11 + K-562 + COLO205 + SK-N-BE2 + OVCAR-8; settings: read-out: apparent Kd, n = 1
# [9] = test system: GSK3B; parameters: species or system human, MV4-11 + K-562 + COLO205 + SK-N-BE2 + OVCAR-8; settings: read-out: apparent Kd, n = 1
# [10] = test system: NUAK1; parameters: species or system human, MV4-11 + K-562 + COLO205 + SK-N-BE2 + OVCAR-8; settings: read-out: apparent Kd, n = 1
# [11] = test system: PAK4; parameters: species or system human, MV4-11 + K-562 + COLO205 + SK-N-BE2 + OVCAR-8; settings: read-out: apparent Kd, n = 1
# [12] = test system: PKN1; parameters: species or system human, MV4-11 + K-562 + COLO205 + SK-N-BE2 + OVCAR-8; settings: read-out: apparent Kd, n = 1
# [13] = test system: PKN3; parameters: species or system human, MV4-11 + K-562 + COLO205 + SK-N-BE2 + OVCAR-8; settings: read-out: apparent Kd, n = 1;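 for IC50: NanoBRET target engagement in HEK293T cells transiently expressing full-length PKN3 with C-terminal NanoLuc, displacement of fluorescent tracer K5 (500 nM), BRET read after 2 h equilibration at 37 °C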
# [14] = target: Q6ZSR9 (human, UniProt Q6ZSR9); parameters: species or system MV4-11 + K-562 + COLO205 + SK-N-BE2 + OVCAR-8; settings: read-out: apparent Kd; compound concentrations:100 nM and 1000 nM (sheet 'Samples'); n = 1
# [15] = test system: RET; parameters: species or system human, MV4-11 + K-562 + COLO205 + SK-N-BE2 + OVCAR-8; settings: read-out: apparent Kd, n = 1
# [16] = test system: SIK2; parameters: species or system human, MV4-11 + K-562 + COLO205 + SK-N-BE2 + OVCAR-8; settings: read-out: apparent Kd, n = 1
# [17] = test system: PKN3; settings: hek293t cells;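 for IC50: NanoBRET target engagement in HEK293T cells transiently expressing full-length PKN3 with C-terminal NanoLuc, displacement of fluorescent tracer K5 (500 nM), BRET read after 2 h equilibration at 37 °C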
# [18] = test system: CLK4; parameters: species or system human, MV4-11 + K-562 + COLO205 + SK-N-BE2 + OVCAR-8; settings: read-out: apparent Kd; compound concentrations: 100 nM and 1000 nM (sheet 'Samples'), CATDS: 3.9570541670233801E-3; n = 1
# [19] = test system: FLT3; parameters: species or system human, MV4-11 + K-562 + COLO205 + SK-N-BE2 + OVCAR-8; settings: read-out: apparent Kd; compound concentrations: 100 nM and 1000 nM (sheet 'Samples'), CATDS: 6.0970372773572496E-3; n = 1
# [20] = test system: MELK; parameters: species or system human, MV4-11 + K-562 + COLO205 + SK-N-BE2 + OVCAR-8; settings: read-out: apparent Kd; compound concentrations: 100 nM and 1000 nM (sheet 'Samples'), CATDS: 3.6400689102280299E-3; n = 1
# [21] = compound concentrations:100 nM and 1000 nM (sheet 'Samples')
# Chain of Q6ZSR9 (Q6ZSR9 whole entry, looked up): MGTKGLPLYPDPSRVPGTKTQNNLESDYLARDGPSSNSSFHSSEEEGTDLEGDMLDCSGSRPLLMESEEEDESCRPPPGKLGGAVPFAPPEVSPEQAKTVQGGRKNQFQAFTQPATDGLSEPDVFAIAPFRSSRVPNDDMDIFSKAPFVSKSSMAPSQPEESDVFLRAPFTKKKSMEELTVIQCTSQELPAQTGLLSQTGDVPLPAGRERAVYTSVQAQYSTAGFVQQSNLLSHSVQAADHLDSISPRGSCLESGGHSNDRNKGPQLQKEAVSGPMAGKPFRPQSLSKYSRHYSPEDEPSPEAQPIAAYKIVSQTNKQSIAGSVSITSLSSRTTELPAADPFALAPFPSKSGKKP
smiles,measurement,setting,value
Cc1ccc2c(-c3ccncc3)c(-c3ccc(F)cc3)nn2c1.Cl [GW461484A],potency estimated from few doses,[1]; [21],767 nM
same,potency estimated from few doses,[2]; [21],1900 nM
same,potency estimated from few doses,[3]; [21],548 nM
same,potency estimated from few doses,[4]; [21],1550 nM
same,potency estimated from few doses,[5],2220 nM
same,potency estimated from few doses,[6]; [21],1320 nM
same,potency estimated from few doses,[7]; [21],319 nM
same,potency estimated from few doses,[8]; [21],434 nM
same,potency estimated from few doses,[9]; [21],493 nM
same,potency estimated from few doses,[10]; [21],1590 nM
same,potency estimated from few doses,[11]; [21],888 nM
same,potency estimated from few doses,[12]; [21],2010 nM
same,potency estimated from few doses,[13]; [21],1390 nM
same,potency estimated from few doses,[14],942 nM
same,potency estimated from few doses,[15]; [21],683 nM
same,potency estimated from few doses,[16]; [21],696 nM
CCn1c(-c2nonc2N)nc2c(C#CC(C)(C)O)nc(OCCNC)cc21.Cl [GSK949675A],potency estimated from few doses,[8]; [21],70.4 nM
same,potency estimated from few doses,[9]; [21],91.5 nM
same,potency estimated from few doses,[11]; [21],736 nM
same,potency estimated from few doses,[12]; [21],675 nM
same,potency estimated from few doses,[13]; [21],2.48 nM
same,IC50,"[17]; read-out: Average, SD, n = 4",669 nM
same,IC50,[17]; read-out: Rep 1,1950 nM
same,IC50,[17]; read-out: Rep 2,441 nM
same,IC50,[17]; read-out: Rep 3,149 nM
same,IC50,[17]; read-out: Rep 4,136 nM
Cc1cccc(Nc2nc(N[C@H]3CCCC[C@H]3N)ncc2C(N)=O)c1.Cl [GSK986310C],potency estimated from few doses,[11]; [21],322 nM
Cn1ncc2c(N)ncnc21 [SKF-18267],potency estimated from few doses,"[1]; compound concentrations: 100 nM and 1000 nM (sheet 'Samples'), CATDS: 4.0309487407882601E-3",1310 nM
same,potency estimated from few doses,"[2]; compound concentrations: 100 nM and 1000 nM (sheet 'Samples'), CATDS: 3.9456431934801499E-3",1380 nM
same,potency estimated from few doses,"[3]; compound concentrations: 100 nM and 1000 nM (sheet 'Samples'), CATDS: 4.6708282192626498E-3",936 nM
same,potency estimated from few doses,[18],1370 nM
same,potency estimated from few doses,"[4]; compound concentrations: 100 nM and 1000 nM (sheet 'Samples'), CATDS: 3.9180257487408596E-3",1410 nM
same,potency estimated from few doses,[19],564 nM
same,potency estimated from few doses,"[6]; compound concentrations: 100 nM and 1000 nM (sheet 'Samples'), CATDS: 3.68265662419527E-3",1670 nM
same,potency estimated from few doses,"[7]; compound concentrations: 100 nM and 1000 nM (sheet 'Samples'), CATDS: 4.6125077933925696E-3",961 nM
same,potency estimated from few doses,"[8]; compound concentrations: 100 nM and 1000 nM (sheet 'Samples'), CATDS: 6.4966954074714102E-3",507 nM
same,potency estimated from few doses,"[9]; compound concentrations: 100 nM and 1000 nM (sheet 'Samples'), CATDS: 6.1120630546354802E-3",562 nM
same,potency estimated from few doses,[20],1720 nM
same,potency estimated from few doses,"[10]; compound concentrations: 100 nM and 1000 nM (sheet 'Samples'), CATDS: 3.5163912979630598E-3",1910 nM
same,potency estimated from few doses,"[11]; compound concentrations: 100 nM and 1000 nM (sheet 'Samples'), CATDS: 4.003241038036E-3",1330 nM
same,potency estimated from few doses,"[12]; compound concentrations: 100 nM and 1000 nM (sheet 'Samples'), CATDS: 4.0652178532190096E-3",1280 nM
same,potency estimated from few doses,"[15]; compound concentrations: 100 nM and 1000 nM (sheet 'Samples'), CATDS: 4.7446456770992903E-3",906 nM
same,potency estimated from few doses,"[16]; compound concentrations: 100 nM and 1000 nM (sheet 'Samples'), CATDS: 4.9685571215498103E-3",824 nM
COc1cccc2c(-c3ccncc3)c(-c3ccc(F)cc3)nn12 [GW468513X],potency estimated from few doses,"[7]; compound concentrations: 100 nM and 1000 nM (sheet 'Samples'), CATDS: 4.7773336245273197E-2",615 nM
same,potency estimated from few doses,"[13]; compound concentrations: 100 nM and 1000 nM (sheet 'Samples'), CATDS: 5.3563953975551901E-2",427 nM
same,IC50,"[17]; read-out: Average, SD, n = 3",910 nM
same,IC50,[17]; read-out: Rep 1,2100 nM
same,IC50,[17]; read-out: Rep 2,552 nM
same,IC50,[17]; read-out: Rep 4,73.9 nM
